Measured values reported in PubChem BioAssay (Tox21).
Values joined by “and” are separate entries in the source; they are usually repeats but may differ in a detail not shown here. Identical values can stand only once. Values without a mark were called inactive. Inconclusive results are not listed. Entries that show only a call come without a potency. Active and inactive are the calls of the source. Unless noted, calls come from the whole dose curve; as a rule, active = well fitted curve in the direction sought with a large enough effect in the repeat runs; inconclusive = weak or mixed curves; inactive = no such curve, though single readings can be large; an effect the other way counts as inactive or inconclusive.

Legend:
[1] = qHTS assay to identify small molecule agonists of the hypoxia (HIF-1) signaling pathway - cell viability counter screen (AID 1224844; calls by dose curve; note: nearly all actives have a fitted effect of over 50% in size; note: potency is the fitted concentration of half-maximal effect)
Outline: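 Tox21 10K compounds were added to HRE-bla ME-180 cells (0.5% dialyzed FBS) and incubated 17 hrs at 37C; ATP-based CellTiter-Glo luminescence then reported cell viability in the same wells.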

[2] = qHTS assay to identify small molecule agonists of H2AX (AID 1224845; active = well fitted activation curve with a large enough effect in the signal ratio in the repeat runs, not every such curve was filed as active; the % refers to the signal ratio; note: potency is the fitted concentration of half-maximal effect)
Outline: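 Wild-type CHO-K1 cells plated overnight, then exposed 3 hr at 37C to compounds at 15 concentrations (0.76% DMSO). Lysed, then HTRF anti-pH2AX(S139)-cryptate/anti-H2AX-d2 detection after 24 hr at room temperature; emissions 665 and 620 nm.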

[3] = qHTS assay to identify small molecule agonists of the hypoxia (HIF-1) signaling pathway (AID 1224846; active = well fitted activation curve with a large enough effect in the signal ratio in the repeat runs, not every such curve was filed as active; the % refers to the signal ratio)
Outline: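 Steps: seed ME-180 HRE-bla cells (2,000/well, 0.5% dialyzed FBS); incubate 5 hrs at 37C; pin-transfer compounds or DMSO; incubate 17 hrs; add LiveBLAzer B/G substrate CCF4-AM; measure reporter activation by FRET.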

[4] = qHTS assay to identify small molecule antagonists of the estrogen related receptor (ERR) signaling pathway from Tox21 library (AID 1224848); note: nearly all actives have a fitted effect of over 50% in size; note: potency is the fitted concentration of half-maximal effect
Outline: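 Cells: ERR line, 2,000/well; 6 h preincubation 37 C/5% CO2. Cpd in DMSO via pin tool; 18 h, 37 C. ONE-Glo, 30 min RT, luminescence.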

[5] = qHTS RealTime-Glo MT Cell Viability Assay in HepG2 cells - 24 hour (AID 1224867); note: nearly all actives have a fitted effect of over 50% in size; note: potency is the fitted concentration of half-maximal effect
Outline: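 Luminescence read-out: viable HepG2 cells reduce a prosubstrate to a NanoLuc substrate, giving a signal proportional to live cell number. Reads taken at 0, 8, 16, 24, 32 and 40 h of compound exposure at 37 C.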

[6] = qHTS RealTime-Glo MT Cell Viability Assay in HepG2 cells - 40 hour (AID 1224870); note: nearly all actives have a fitted effect of over 50% in size; note: potency is the fitted concentration of half-maximal effect
Outline: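 HepG2 cells mixed with RealTime-Glo MT reagents (NanoLuc plus cell-permeant prosubstrate) were seeded at 600 cells/well, incubated 5 h at 37 C/5% CO2, then pinned with compounds in DMSO; nonlytic luminescence tracked viability during 40 h treatment.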

[7] = qHTS RealTime-Glo MT Cell Viability Assay in HEK293 cells - 32 hour (AID 1224868); note: nearly all actives have a fitted effect of over 50% in size; note: potency is the fitted concentration of half-maximal effect
Outline: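 Nonlytic real-time viability readout: viable cells convert prosubstrate to NanoLuc substrate, giving luminescence proportional to live cell number. HEK293, 600 cells/well, compound added after 5 h, continuous culture at 37 C.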

[8] = A CellTox Green Cytotoxicity Assay to monitor cytotoxicity in HEK293 cells - 0 hour (AID 1224869); note: nearly all actives have a fitted effect of over 50% in size
Outline: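 Cytotoxicity was tracked continuously in HEK293 cells by a DNA-binding dye excluded from viable cells. Compounds were transferred in DMSO 5 h after seeding; fluorescence was recorded at intervals up to 40 h.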

[9] = qHTS assay to identify small molecule agonists of H2AX - cell viability counter screen (AID 1224847; calls by dose curve; note: nearly all actives have a fitted effect of over 30% in size; note: potency is the fitted concentration of half-maximal effect)
Outline: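 Cells plated first: CHO-K1, 1000 per well in 10% FBS medium, incubated overnight at 37C. Then 15-point compound titration added (final DMSO 0.76%) for 3 hr. Finally CellTiter-Glo added and luminescence read.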

[10] = qHTS assay to identify small molecule agonists of the estrogen related receptor (ERR) signaling pathway from Tox21 library (AID 1224849; calls by dose curve; note: nearly all actives have a fitted effect of over 15% in size); details: ERR reporter cell line, ONE-Glo luciferase, 18 h; at 92.4 µM (top of the series) unless noted
Outline: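 Agonist signal is luciferase luminescence from an ERR reporter cell line treated 18 h at 37 C with DMSO-dissolved compounds, read 30 min after ONE-Glo addition at room temperature.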

Row | SMILES | Potency [1] | Potency [2] | Potency [3] | Potency [4] | Potency [5] | Potency [6] | Potency [7] | Potency [8] | Potency [9] | cytotoxicity [8] | activity change, positive = activation [10]
1 | CCC1COC(Cn2cncn2)(c2ccc(Cl)cc2Cl)O1 (stereo unspecified) | inactive | inactive | inactive | 61.1 µM (active) | inactive | inactive | – | – | – | – | –
2 | O=C(NC(=O)c1c(F)cccc1F)Nc1ccc(Oc2ccc(C(F)(F)F)cc2Cl)cc1F | inactive | inactive | inactive | – | inactive | inactive | 43.6 µM (active) | – | – | – | –
3 | CC1CCCC1 | inactive | inactive | inactive | – | inactive | inactive | inactive | – | – | – | –
4 | Clc1cc(Cl)c(-c2cc(Cl)c(Cl)cc2Cl)cc1Cl | inactive | inactive | inactive | – | inactive | inactive | inactive | inactive | – | – | –
5 | CSC1=N[C@@](C)(c2ccccc2)C(=O)N1Nc1ccccc1 | inactive | inactive | inactive | – | inactive | inactive | inactive | inactive | – | – | –
6 | CCC[CH2][Sn]([CH2]CCC)([CH2]CCC)[O][Sn]([CH2]CCC)([CH2]CCC)[CH2]CCC | 479 nM (active) | 0.278 µM (active) | – | 0.377 µM (active) | 0.603 µM (active) | 0.537 µM (active) | 0.17 µM (active) | – | 0.278 µM (active) | 2.58% [at 6.97 µM] | –
7 | ClC(Cl)C(Cl)(Cl)Cl | inactive | inactive | inactive | – | inactive | inactive | inactive | inactive | – | – | –
8 | CC(C)Br | inactive | inactive | inactive | – | inactive | inactive | inactive | inactive | – | – | –
9 | CN1CCc2cc3c(cc2C1O)OCO3 (stereo unspecified) | inactive | inactive | – | inactive | inactive | inactive | inactive | inactive | inactive | – | 0.659%
10 | CC1=C2C[C@H]3[C@@H](CC=C4C[C@@H](O)CC[C@@]43C)[C@@H]2CC[C@]12O[C@@H]1C[C@H](C)CN[C@H]1[C@H]2C | inactive | inactive | inactive | – | inactive | inactive | – | – | – | – | –
11 | CCCCC(CC)COC(=O)OOC(C)(C)C (stereo unspecified) | inactive | inactive | inactive | – | inactive | – | – | inactive | – | – | –
12 | CC(C)N(C(=O)SC/C(Cl)=C/Cl)C(C)C | inactive | inactive | inactive | – | inactive | inactive | inactive | inactive | – | – | –
13 | C[C@]12Cc3cn[nH]c3C[C@@H]1CC[C@@H]1[C@@H]2CC[C@@]2(C)[C@H]1CC[C@]2(C)O | 8490 nM (active) | inactive | – | 26.6 µM (active) | inactive | inactive | – | inactive | inactive | – | -42.2% [at 42.5 µM]
14 | Cc1c([N+](=O)[O-])cc2c(c1[N+](=O)[O-])C(C)(C)CC2(C)C | inactive | inactive | inactive | – | inactive | inactive | inactive | inactive | – | – | -30.3%
15 | Cc1ccc(C)c2ccccc12 | inactive | inactive | inactive | – | inactive | inactive | inactive | inactive | – | – | –
16 | O=NN(CCO)CCO | inactive | inactive | inactive | inactive | inactive | inactive | inactive | inactive | – | – | –

Row | SMILES | Potency [1] | Potency [2] | Potency [3] | Potency [4] | Potency [5] | Potency [6] | Potency [7] | Potency [8] | Potency [9] | cytotoxicity [8] | activity change, positive = activation [10]
17 | CC(Cc1ccccc1)N(C)Cc1ccco1 (stereo unspecified) | inactive | inactive | inactive | – | inactive | inactive | inactive | inactive | – | – | –
18 | c1ccc2c(c1)cc1ccc3cccc4ccc2c1c34 | inactive | inactive | – | inactive | inactive | – | inactive | inactive | inactive | – | 61.3% (active)
19 | [F][Sn]([c]1ccccc1)([c]1ccccc1)[c]1ccccc1 | 549 nM (active) | 1.42 µM (active) | – | 0.545 µM (active) | 0.436 µM (active) | – | 0.436 µM (active) | inactive | 22.5 µM (active) | – | -81.3%
20 | COP(=O)(OC)O/C(=C\Cl)c1cc(Cl)c(Cl)cc1Cl | inactive | inactive | – | 21.7 µM (active) | – | – | inactive | inactive | inactive | – | -68.1%
21 | O=C(Cl)c1ccccc1F | inactive | inactive | inactive | – | inactive | – | inactive | inactive | – | – | –
22 | CNC(=O)CSP(=O)(OC)OC | inactive | inactive | inactive | – | inactive | inactive | – | inactive | – | – | –
23 | [Cl-].[Cl-].[Sn+2] | inactive | inactive | inactive | – | inactive | inactive | – | – | – | – | –
24 | COP(=O)(OC)Oc1ccc([N+](=O)[O-])cc1 | inactive | inactive | – | 30.6 µM (active) | inactive | inactive | – | inactive | inactive | – | -54.1%
25 | COC(=O)c1ccccc1S(=O)(=O)NC(=O)Nc1nc(C)nc(OC)n1 | inactive | inactive | inactive | – | inactive | inactive | inactive | inactive | – | – | –
26 | C[C@]12CC[C@H]3[C@@H](CCC4=CC(=O)CC[C@@H]43)[C@@H]1CC[C@@H]2OC(=O)CCc1ccco1 | inactive | inactive | inactive | – | inactive | inactive | – | inactive | – | – | –
27 | C#CCC1=C(C)C(OC(=O)C2C(C=C(C)C)C2(C)C)CC1=O (stereo unspecified) | inactive | inactive | inactive | 48.2 µM (active) | inactive | inactive | – | inactive | – | – | –
28 | C[C@]12C/C(=C/O)C(=O)C[C@@H]1CC[C@@H]1[C@@H]2CC[C@@]2(C)[C@H]1CC[C@]2(C)O | 24.8 µM (active) and 19 µM (active) | 90.6 µM (active) | – | 34.7 µM (active) and 33.5 µM (active) | inactive | – | inactive | inactive | inactive | – | –
29 | CC(Cl)CCl (stereo unspecified) | inactive | inactive | inactive | – | inactive | inactive | – | inactive | – | – | –
30 | N#CCCl | inactive | inactive | inactive | – | inactive | – | – | – | – | – | –
31 | O=C1C[C@@H]2OCC=C3CN4CC[C@]56c7ccccc7N1[C@H]5[C@H]2[C@H]3C[C@H]46 | inactive | inactive | – | inactive | inactive | inactive | – | inactive | inactive | – | -3.01% [at 42.5 µM]
